Assay [1] in a line: qHTS assay to identify small molecule agonists of the vitamin D receptor (VDR) signaling pathway - cell viability counter screen (AID 743224; active = well fitted cell-killing curve with a large enough effect in the repeat runs; also: nearly all actives have a fitted effect of over 50% in size; also: potency is read from the fitted curve at half-maximal effect; as to activity change, negative = cytotoxicity: series mostly up to about 63 µM; % is scaled to controls: 0 for no effect and ±100 for the full control effect). In outline: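 Compounds were pin-transferred onto VDR-bla cells plated 4 h earlier; following 16 h incubation at 37C, cell viability was quantified by CellTiter-Glo luminescence after 30 min at room temperature.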
Assay [2] in a line: qHTS assay to identify small molecule antagonists of the vitamin D receptor (VDR) signaling pathway - cell viability counter screen (AID 743225; active = well fitted cell-killing curve with a large enough effect in the repeat runs; also: % is scaled to controls: 0 for no effect and ±100 for the full control effect; nearly all actives have a fitted effect of over 50% in size). In outline: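 Cytotoxicity toward the VDR-bla HEK 293T line was scored by ATP-based CellTiter-Glo luminescence, read in the wells already used for the beta-lactamase readout after 16 h compound treatment under 3 nM 1-alpha,25-dihydroxyvitamin D3 stimulation.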

A short description of assay [3]: qHTS assay to identify small molecule agonists of the NFkB signaling pathway - cell viability counter screen (AID 1159515). Also: nearly all actives have a fitted effect of over 55% in size. Also: potency is read from the fitted curve at half-maximal effect. As to activity, negative = cytotoxic: series mostly up to about 61 µM; % is scaled to controls: 0 for no effect and ±100 for the full control effect. The gist of the method:
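Parallel cytotoxicity counter screen in ME-180 cells carrying an NFkB-response-element beta-lactamase reporter, 2,000 cells/well. Compound exposure lasted 5 hr at 37 C, 5% CO2. Cell viability was quantified by CellTiter-Glo luminescence.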

Assay [4] in a line: qHTS assay to identify small molecule agonists of the endoplasmic reticulum stress response signaling pathway (AID 1159516; active = well fitted activation curve with a large enough effect in the signal ratio in the repeat runs, not every such curve was filed as active; the % refers to the signal ratio; also: potency is read from the fitted curve at half-maximal effect; as to activation: % is scaled to controls: 0 for no effect and ±100 for the full control effect). The gist of the method:
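Using a HeLa line with an ESRE-driven beta-lactamase gene, agonist activity was measured by FRET substrate fluorescence (460 and 530 nm emission) after cells were treated with compounds for 5 hr at 37 C and 5% CO2.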

Assay [5] in a line: qHTS assay to identify small molecule agonists of the endoplasmic reticulum stress response signaling pathway - cell viability counter screen (AID 1159517).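 Also: HeLa cells carrying an ER stress response element beta-lactamase reporter; series mostly up to about 61 µM; % is scaled to controls: 0 for no effect and ±100 for the full control effect; nearly all actives have a fitted effect of over 50% in size.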 In outline:
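Cytotoxicity of test compounds toward ESRE-bla HeLa cells was assessed after 5 hr exposure. The luminescent CellTiter-Glo signal was measured 30 min after reagent addition.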

A short description of assay [6]: qHTS assay to identify small molecule antagonists of the retinoid-related orphan receptor gamma (ROR-gamma) signaling pathway - cell viability counter screen (AID 1159520; active = well fitted cell-killing curve with a large enough effect in the repeat runs; also: % is scaled to controls: 0 for no effect and ±100 for the full control effect; nearly all actives have a fitted effect of over 50% in size). The gist of the method:
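Tet-on ROR gamma CHO cells (1,000/well) were plated 4 hr, given compounds in DMSO for 2 hr at 37 C, then induced with 1 uM final doxycycline for 16 hr. Viability was read as ATP by CellTiter-Glo luminescence after 30 min.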

Assay [7] can be described thus: qHTS assay to identify small molecule agonists of the AP-1 signaling pathway - cell viability counter screen (AID 1159525). Also: nearly all actives have a fitted effect of over 55% in size. Also: potency is read from the fitted curve at half-maximal effect. The gist of the method: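 Each titration point was normalised to DMSO and tetra n-octyl ammonium bromide controls. The read was Cell Titer Glo luminescence after 30 min at RT, following 5 h compound exposure of ME-180 AP-1-bla cells at 37 °C.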

Assay [8] deals with Retinoic acid receptor RXR-alpha (Homo sapiens) (UniProt P19793). The assay can be described thus: qHTS assay to identify small molecule agonists of the RXR signaling pathway (AID 1159527). Also: nearly all actives have a fitted effect of over 35% in size. Also: potency is read from the fitted curve at half-maximal effect. As to activation: % is scaled to controls: 0 for no effect and ±100 for the full control effect. The gist of the method: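 Reporter activation is measured as beta-lactamase activity via FRET substrate cleavage (emission 460/530 nm) in HEK 293T cells expressing an RXR-alpha-driven bla construct, following 16 hr compound exposure at 37 C.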
Retinoic acid receptor RXR-alpha (Homo sapiens), sequence (P19793 whole entry, looked up): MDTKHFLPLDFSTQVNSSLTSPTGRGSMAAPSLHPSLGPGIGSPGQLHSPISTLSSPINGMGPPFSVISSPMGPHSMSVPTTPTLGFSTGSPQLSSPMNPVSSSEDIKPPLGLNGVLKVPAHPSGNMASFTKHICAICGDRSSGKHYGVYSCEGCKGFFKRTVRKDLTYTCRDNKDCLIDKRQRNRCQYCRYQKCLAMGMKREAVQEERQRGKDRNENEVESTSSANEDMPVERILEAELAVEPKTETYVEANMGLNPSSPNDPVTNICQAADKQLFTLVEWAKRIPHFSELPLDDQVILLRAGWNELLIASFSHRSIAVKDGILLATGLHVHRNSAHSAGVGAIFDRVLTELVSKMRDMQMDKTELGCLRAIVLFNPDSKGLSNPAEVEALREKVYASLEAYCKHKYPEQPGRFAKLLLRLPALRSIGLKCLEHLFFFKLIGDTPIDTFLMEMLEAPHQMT

Assay [9] in a line: qHTS assay to identify small molecule agonists of the AP-1 signaling pathway (AID 1159526). Also: potency is read from the fitted curve at half-maximal effect.

Results filed as inconclusive are left out. Unmarked numbers belong to inactive results. The source made the active and inactive calls. Unless noted, calls follow the shape of the full dose curve.

As to `c1ccc(-c2ccccn2)nc1`, the Potency result in assay [1], in assay [2], in assay [3], in [4], in assay [5] and in assay [6] was “inactive” in each case. Also, the Potency entry in assay [7] and in [8] was “inactive” in each case.

Consider `CC(CC=O)c1ccccc1` (centres undefined), for which the Potency result in assay [1], in assay [2], in [3], in assay [4], in [5] and in assay [6] was “inactive” each time. The Potency entry in [7] and in [9] was “inactive” each time.

Consider `O=C(Nc1ccc(S(=O)(=O)N2CCOCC2)cc1)c1cc(Cl)ccc1NS(=O)(=O)c1ccc(Cl)s1`, for which the Potency entry in assay [3], in assay [4], in assay [5], in assay [6], in assay [7] and in assay [8] was “inactive” throughout.

With `CC1(c2ccccc2)OC(C(=O)O)=CC1=O` (centres undefined), the Potency result in [3], in assay [4], in assay [5], in [6], in [9] and in assay [8] was “inactive” throughout.

With `O=C1c2ccccc2S(=O)(=O)N1CCCCN1CCN(c2ncccn2)CC1`, the Potency result in [1], in [2], in assay [3], in assay [4], in [5] and in [6] was “inactive” each time. The Potency entry in assay [7] and in assay [9] was “inactive” throughout.

As for `CC(C)(COC(=O)c1ccccc1)COC(=O)c1ccccc1`, the Potency entry in [1], in assay [2], in assay [3], in assay [4], in assay [5] and in assay [6] was “inactive” each time. Further, the Potency result in [7] and in [9] was “inactive” in each case.

Take `C#Cc1cccc(Nc2ncnc3cc(OCCOC)c(OCCOC)cc23)c1`: the Potency result in assay [1], in [2], in [3], in assay [4], in assay [5] and in [6] was “inactive” in each case. For the same compound, the Potency entry in assay [7] was “inactive”.

Take `COc1cccc(N(C)C(=S)Oc2ccc3c(c2)CCCC3)n1`: the Potency result in [1], in assay [2], in [3], in [4], in [5] and in assay [6] was “inactive” each time. For the same compound, the Potency result in assay [7] and in assay [9] was “inactive” each time.

Regarding `CCOC(=O)C1=C[C@]2(CC)CCCN3CCc4c(n1c1ccccc41)[C@@H]32`, the Potency result in assay [1], in assay [2], in assay [3], in assay [4], in assay [5] and in [6] was “inactive” throughout. The Potency result in [7] and in assay [8] was “inactive” throughout.

Take `CCCNCC(O)COc1ccccc1C(=O)CCc1ccccc1` (centres undefined): the Potency result in assay [2], in assay [3], in assay [4], in assay [5], in [6] and in assay [7] was “inactive” in each case.

In the case of `CC(=O)c1ccc2c(c1)N(CCCN(C)C)c1ccccc1S2`, the Potency result in assay [1], in assay [2], in assay [3], in [4], in assay [5] and in [6] was “inactive” in each case. Further, the Potency entry in assay [7] and in [8] was “inactive” each time.

For the compound `CCN(CC)CCOC(=O)C(Cc1cccc2ccccc12)CC1CCCO1` (centres undefined), the Potency entry in assay [1], in assay [2], in [3], in [4], in [5] and in [6] was “inactive” throughout. The Potency result in assay [7] is “inactive”. Moreover, the Potency in [9] was 21.3 µM (active).

Regarding `CCCCCCCCCCCCCCCCCCOS(=O)(=O)O`, the results for the Potency in assay [1], in assay [3] and in assay [7] were 54.9 µM (active), 43.6 µM (active) and 38.9 µM (active), respectively. For the same compound, the Potency entry in assay [4], in assay [5] and in assay [6] was “inactive” each time.

On to `CCOc1ccc(N=Nc2ccc(/C=C/c3ccc(N=Nc4ccc(OCC)cc4)cc3S(=O)(=O)O)c(S(=O)(=O)O)c2)cc1`, for which the Potency result in [1], in [2], in assay [3], in assay [4], in [5] and in assay [6] was “inactive” each time. For the same compound, the Potency result in [7] and in assay [9] was “inactive” in each case.

Turning to `CCC(C)c1cc(C(C)(C)C)c(O)c(C(C)(C)C)c1` (centres undefined), the Potency entry in assay [1], in [2], in assay [3], in [4], in [5] and in assay [6] was “inactive” throughout. Moreover, the Potency entry in [7] was “inactive”. Also, in [8], the Potency was 0.958 µM (active).

As to `CCn1cc(C(=O)O)c(=O)c2cnc(N3CCNCC3)nc21`, the Potency entry in assay [1], in assay [2], in assay [3], in [4], in [5] and in [6] was “inactive” each time. Further, the Potency entry in [9] and in [8] was “inactive” each time.

Take `CCCCCCc1ccc(-c2ccc(C#N)cc2)cc1`: the Potency entry in assay [1], in [2], in assay [3], in assay [4], in assay [5] and in assay [6] was “inactive” in each case. The Potency result in assay [7] and in [9] was “inactive” in each case.

`CN(C)C(=O)NC1(c2ccccc2)CCN(CC[C@@]2(c3ccc(F)c(F)c3)CN(C(=O)c3ccccc3)CCO2)CC1`: the Potency result in assay [1], in [2], in assay [3], in assay [4], in [5] and in assay [6] was “inactive” each time. In addition, the Potency entry in assay [7] and in assay [9] was “inactive” throughout.

`S=C([S-])NCCNC(=S)[S-].[Mn+2]`: the Potency result in assay [1], in assay [2], in assay [3], in assay [4], in assay [5] and in [6] was “inactive” throughout. Moreover, the Potency entry in assay [7] and in assay [9] was “inactive” in each case.

For `Brc1c2ccccc2c(Br)c2ccccc12`, the activity change, negative = cytotoxicity in assay [1] was 13.8% [at 5.95 µM]; in assay [5], -1.22% [at 6.95 µM]. In addition, the viability change, negative = cytotoxic was -26.5% [at 6.95 µM] in assay [2] and 0.0847% [at 6.97 µM] in assay [7]. Further, the activity, negative = cytotoxic in assay [3] was -0.607% [at 6.95 µM]. In addition, the Potency in [4] was 0.882 µM (active). Moreover, in assay [6], the activity, negative = cytotoxicity was 12% [at 8.39 µM]. Besides, in [9], the activation was -11.4% [at 6.97 µM].

With `O=C(NCCO[N+](=O)[O-])c1cccnc1`, the Potency entry in assay [1], in [2], in assay [3], in assay [4], in [5] and in [6] was “inactive” each time. The Potency result in assay [8] is “inactive”.

`C=CCOc1ccccc1OCC(O)CNC(C)C` (centres undefined): the Potency entry in assay [2], in assay [3], in [4], in assay [5], in [6] and in assay [8] was “inactive” in each case.

In the case of `CC(=O)[O][Al][O]C(C)=O`, the Potency entry in assay [2], in [3], in assay [4], in assay [5], in assay [6] and in assay [9] was “inactive” in each case.

Take `OCCN1CCN(CCCN2c3ccccc3C=Cc3ccccc32)CC1`: the Potency entry in assay [1], in assay [2], in assay [3], in assay [4], in [5] and in [6] was “inactive” throughout. Further, the Potency result in [9] and in assay [8] was “inactive” each time.

Regarding `C=C(C)C(=O)OCCOCC`, the Potency result in assay [1], in assay [2], in [3], in assay [4], in assay [5] and in assay [6] was “inactive” in each case. Also, the Potency result in assay [8] is “inactive”. Moreover, the Potency in [9] is 49.2 µM (active).

With `CCCCCCCCCOS(=O)(=O)O`, the Potency result in [1], in [2], in [3], in [4], in assay [5] and in assay [6] was “inactive” in each case. Besides, the Potency entry in assay [9] and in [8] was “inactive” each time.

These data come from PubChem BioAssay (Tox21).
